Gal4-VP16 FLuc – counter-screen for ROR gamma inhibitors: Gal4-VP16 reporter. Drosophila S2 Gal4-VP16 UAS-luciferase, luminescence, 20 h. Potency, µM (doses to about 53.6 µM), for inactives: at the top dose activity, negative = inhibition, usual class: inhibitors. AID 2546. 3.5% of 310,000 active;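 also: Gal4-VP16 expression switched on by copper sulfate through the metallothionein promoter; potency is read from the fitted curve at half-maximal effect; % is scaled to controls: 0 for no effect and ±100 for the full control effect; nearly all actives have a fitted effect of over 50% in size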
RORgamma inh – blocks mouse ROR gamma transcriptional activity; P51450; Drosophila S2 Gal4-RORgamma UAS-luciferase reporter, 20 h; Potency, µM (top dose mostly 53.6 µM), without a hit: at the highest dose activity change, negative = inhibition, most hits filed as inhibitors; 5.4% of 310,000 active; also: potency is read from the fitted curve at half-maximal effect; % is scaled to controls: 0 for no effect and ±100 for the full control effect; nearly all actives have a fitted effect of over 60% in size
Target sequence (P51450 whole entry, looked up, the tested form may be a part): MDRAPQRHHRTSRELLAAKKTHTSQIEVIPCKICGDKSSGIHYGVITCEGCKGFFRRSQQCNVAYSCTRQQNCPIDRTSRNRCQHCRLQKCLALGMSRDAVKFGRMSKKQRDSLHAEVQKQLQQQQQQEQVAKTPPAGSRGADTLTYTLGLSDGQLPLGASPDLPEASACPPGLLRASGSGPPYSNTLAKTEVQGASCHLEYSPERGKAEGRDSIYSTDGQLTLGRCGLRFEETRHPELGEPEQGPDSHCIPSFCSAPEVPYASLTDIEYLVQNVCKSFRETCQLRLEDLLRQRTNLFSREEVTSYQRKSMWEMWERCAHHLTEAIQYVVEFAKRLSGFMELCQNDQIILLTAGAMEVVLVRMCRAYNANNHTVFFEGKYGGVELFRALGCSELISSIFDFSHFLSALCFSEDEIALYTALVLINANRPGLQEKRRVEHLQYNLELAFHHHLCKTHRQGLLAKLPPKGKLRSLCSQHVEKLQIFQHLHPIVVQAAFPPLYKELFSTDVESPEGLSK
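Luciferase reporter read in Schneider cells carrying Gal4-RORγ (mouse) and UAS-Photinus luciferase; cells given compound 1 h before 700 uM copper sulfate induction, then incubated 20 h at ambient temperature.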
SW480 rerep – induces DNA re-replication in SW480 colon adenocarcinoma cells; Potency, µM (series often up to 46.1 µM), for the others: at the top dose re-replication activation, actives largely listed as activators; SW480 DNA re-replication, Hoechst DNA content imaging, 48 h; 1.8% of 340,000 active; also: potency is read from the fitted curve at half-maximal effect; % of control where 0% means no effect; nearly all actives have a fitted effect of over 55% in size
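DNA re-replication was detected as more nuclei of elevated Hoechst intensity after 48 hr exposure to compound (23 nL pinned per well of 250 cells).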
MCF10A rerep – induces DNA re-replication in MCF 10a normal breast cells; 2.9% of 350,000 active; Potency, µM (highest dose often 46.1 µM), for the others: top-dose activity, positive = re-replication, hits mostly activators; MCF 10A DNA re-replication, Hoechst nuclear intensity, 48 h; AID 624296; also: potency is read from the fitted curve at half-maximal effect; % of control where 0% means no effect; nearly all actives have a fitted effect of over 50% in size
Giardia killer – kills Giardia lamblia | activity change, % at 7.66 µM, hits read low | 0.15% of 340,000 active | AID 540267 | Giardia lamblia trophozoite viability; in the data active = activity change below about -80%; inconclusive = between about -30% and that limit;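 also: parasites exposed to compound for two days anaerobically before the ATP read; % is scaled to controls: 0 for no effect and ±100 for the full control effect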
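Giardia trophozoites, 100 cells per well, were exposed to compounds for 48 hrs at 37 deg C under anaerobic conditions; viability was then read as ATP content by bioluminescence after 15-30 min at room temperature.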
BCR signal inh – blocks chronic active B-cell receptor signaling. Potency, µM (highest dose often 46.1 µM), for inactives: top-dose activity change, negative = inhibition, most hits filed as inhibitors. 0.05% of 340,000 active. ABC-DLBCL IkBa-CBG/CBR reporter, luminescence ratio, 4 h; active = well fitted inhibition curve with a large enough effect in the signal ratio, with a control signal flat, not every such curve was filed as active; inconclusive = small, poorly fitted or top-dose-only effect, or effect the other way, or a change in a side signal; the % refers to the signal ratio;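 also: potency is read from the fitted curve at half-maximal effect; plate controls were basal doxycycline-induced cells for no effect and cells given 10 µM MG132 for full effect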
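Compounds up to 46 uM were incubated four hours with TMD8 cells whose green CBG68 luciferase is fused to IkappaBalpha; red CBR luminescence normalised the signal, and concentration-effect curves were fitted to fusion, red and ratio data.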
* hit, by the source's call; ? = inconclusive; . = no result given; [ ] = dose if it differs, or a comment. Most compounds without a hit are left out; they make up all but 8.3% or so of the library. Unless noted, calls follow the shape of the dose curve; as a rule, active = well fitted curve in the direction sought with a large enough effect; inconclusive = small, poorly fitted or top-dose-only effect, or another doubt; inactive = no such curve, though single readings can be large; an effect the other way counts as inactive or inconclusive.

SMILES	Gal4-VP16 FLuc	RORgamma inh	SW480 rerep	MCF10A rerep	Giardia killer	BCR signal inh
Cc1cccc2c1N(CCOc1ccc(C(C)(C)C)cc1)C(=O)C2=O	?	-33%	?	?	-16	4%
COc1cc2c(cc1OC)C(c1cccs1)N(C(=O)C(C)C)CC2 (stereo not drawn)	1%	-3%	4%	1%	2	-1%
CC(=O)Nc1ccc(S(=O)(=O)NCCN2CCNC2=O)cc1Cl	-5%	-15%	-1%	-2%	-15	1%
O=C(CSCc1nc2ccccc2[nH]1)N1CCN(c2cccc(Cl)c2)CC1	?	11µM*	?	1%	-1	?
N=c1c(C(=O)NCc2ccc(F)cc2)cc2c(=O)n3ccccc3nc2n1Cc1ccco1	?	22%	?	6.5µM*	4	15%
COc1ccc(Oc2ncc3ncc(=O)n(Cc4cccc(OC)c4)c3n2)cc1	-8%	1%	.	.	.	.
COc1cnc(-c2ccccn2)nc1N(C)c1ccccc1	?	7.9µM*	?	?	-15	7%
CC(C)C(=O)NC(=S)Nc1ccccc1C(F)(F)F	?	5µM*	-5%[9.22 µM]	9%	-6	9%
CC(C(=O)OCC(=O)c1cccc([N+](=O)[O-])c1)N1C(=O)C2C3C=CC(C3)C2C1=O (stereo not drawn)	-9%	-6%	2%	-9%	-15	4%
O=C(CNC(=O)c1ccccc1F)NCCN1C(=O)S/C(=C\c2ccccc2Cl)C1=O	?	-1%	-5%	4%	4	?
COc1ccc(C2(C)C(C#N)C(=O)NC(=O)C2C#N)cc1 (stereo not drawn)	.	.	?	9%	-1	.
O=C(Cc1nc2ccccc2[nH]1)c1cccc([N+](=O)[O-])c1	-3%	-17%	?	7.3µM*	-4	?
CC(=O)NC1=C(NC2CCS(=O)(=O)C2)C(=O)c2ccccc2C1=O (stereo not drawn)	18µM*	?	18µM*	?	-1	5%
S=C(Nc1ccccc1)c1ccccn1	2µM*	0.63µM*	?	-4%	-27	?
CC(C)Sc1nc(-c2cccs2)nc2c1c(=O)n(C)c(=O)n2C	-1%	0%	.	.	.	-15%
Cc1cc(-c2cc(C(=O)Nc3ccccc3)on2)nc(NCC2CC2)n1	.	.	2%	-6%	-1	.
Cc1cccc(C(=O)NC(=S)NNC(=O)c2ccc(Cl)cc2)c1	?	10µM*	18%	?	-6	?
O=C1C=CC(=O)N1c1ccc(O)cc1	?	13µM*	21µM*	10µM*	19	?
CC(=O)Nc1nc(CCN2C(=O)c3ccccc3C2=O)cs1	7%	9%	-12%	1%	7	?
O=C(Nc1cccc(NC(=S)NC(=O)c2cccs2)c1)c1ccccc1	?	10µM*	-4%	7%	3	?
N#C/C(=C(\O)c1ccco1)c1ccccn1	?	?	-3%	4%	-8	1%
COC(=O)C/C=C1\c2ccccc2C(OC)C1C (stereo not drawn)	-1%[10 µM]	-3%[10 µM]	.	.	.	.
CN(C)CCCN(Cc1cc2cc3c(cc2[nH]c1=O)OCO3)C(=S)Nc1ccccc1	-1%	1%	-3%	3%	-28	-6%
Cc1ccc(NC(=S)NCc2ccc(Cl)cc2)c(OC(F)F)c1	5µM*	6.3µM*	-3%	2%	-13	-2%
Cc1ccsc1/C=N/NC(=O)CO	-5%	-17%	-6%	?	7	0%
COc1ccccc1-n1c(-c2ccccc2)c[n+]2c1CCc1ccccc1-2	8.9µM*	?	0%	16%	-5	?
NC(=O)c1nn2c(C(F)(F)F)cc(-c3ccc(Br)cc3)nc2c1Cl	.	.	.	.	.	-4%
O=C(N=C1SC2CS(=O)(=O)CC2N1c1cc(Cl)ccc1Cl)C1CCCO1 (stereo not drawn)	-10%	-12%	-11%	11%	-9	0%

Assay outcomes deposited in PubChem BioAssay by National Center for Advancing Translational Sciences (NCATS).
